TDP1 inh – qHTS Assay for Inhibitors of Tyrosyl-DNA Phosphodiesterase (TDP1). Tyrosyl-DNA phosphodiesterase 1 (Homo sapiens), Q9NUW8. Potency, µM (top dose mostly 130 µM), inactives show top-dose activity change, negative = inhibition, actives largely listed as inhibitors. 0.28% of 350,000 active. recombinant TDP1, AlphaScreen DNA substrate cleavage. AID 485290, 2010; also: potency is read from the fitted curve at half-maximal effect; % is scaled to controls: 0 for no effect and ±100 for the full control effect; nearly all actives have a fitted effect of over 40% in size
Target sequence (Q9NUW8 whole entry, looked up): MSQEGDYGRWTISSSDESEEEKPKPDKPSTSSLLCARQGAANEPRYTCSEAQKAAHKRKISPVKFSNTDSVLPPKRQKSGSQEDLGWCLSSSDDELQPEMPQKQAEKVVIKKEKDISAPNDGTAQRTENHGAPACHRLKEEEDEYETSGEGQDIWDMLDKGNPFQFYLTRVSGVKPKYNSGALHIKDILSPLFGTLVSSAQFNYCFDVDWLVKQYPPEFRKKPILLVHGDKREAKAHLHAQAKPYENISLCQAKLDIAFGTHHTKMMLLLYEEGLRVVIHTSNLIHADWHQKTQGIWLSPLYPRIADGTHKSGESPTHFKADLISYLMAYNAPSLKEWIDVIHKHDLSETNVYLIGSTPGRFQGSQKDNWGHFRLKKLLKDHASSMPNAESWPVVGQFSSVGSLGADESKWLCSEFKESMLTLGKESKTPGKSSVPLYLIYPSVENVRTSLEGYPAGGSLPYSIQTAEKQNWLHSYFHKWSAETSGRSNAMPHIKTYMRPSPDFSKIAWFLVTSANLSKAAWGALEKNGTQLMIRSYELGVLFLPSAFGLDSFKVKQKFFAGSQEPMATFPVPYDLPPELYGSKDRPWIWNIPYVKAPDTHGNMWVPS
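Steps: enzyme plus compound, 15 min RT; add biotin/phosphotyrosine-FITC oligonucleotide (15 nM final), react 5 min; add donor/acceptor beads (10 ug/ml final), 10 min; read AlphaScreen. Tdp1 at 1 nM final.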
uPA generation – qHTS for Inhibitors of Cell Surface uPA Generation | 0.31% of 330,000 active | Potency, µM (highest dose often 38.3 µM), without a hit: top-dose activity change, negative = inhibition, actives largely listed as inhibitors | cell surface uPA generation assay, qHTS; active = well fitted inhibition curve with a large enough effect; inconclusive = small, poorly fitted or top-dose-only effect; inactive = no such curve, though single readings can be large or run the other way; tested in mouse RAW 264.7 cells; also: potency is read from the fitted curve at half-maximal effect; % is scaled to controls: 0 for no effect and ±100 for the full control effect; nearly all actives have a fitted effect of over 55% in size
DT40 TDP1 CPT – qHTS for Inhibitors of human tyrosyl-DNA phosphodiesterase 1 (TDP1): qHTS in cells in presence of CPT. chicken DT40 Tdp1-/-;hTDP1 cells + 20 nM CPT, ATP luminescence, 48 h. Potency, µM (titrated, usually from 46.2 µM), for the others: at the highest dose activity change, negative = growth inhibition, most hits filed as inhibitors. 12% of 420,000 active. AID 686979, 2013; also: potency is read from the fitted curve at half-maximal effect; % is scaled to controls: 0 for no effect and ±100 for the full control effect; nearly all actives have a fitted effect of over 55% in size
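Chicken DT40 Tdp1-/- cells stably complemented with human TDP1 were seeded at 400 cells/well in medium containing 20 nM camptothecin, exposed to pin-transferred compounds, and grown at 37 °C for at least 48 hr. Viability was read as ATP luminescence.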
DT40 TDP1 no CPT – qHTS for Inhibitors of human tyrosyl-DNA phosphodiesterase 1 (TDP1): qHTS in cells in absence of CPT; Potency, µM (series often up to 46.2 µM), for inactives: top-dose activity change, negative = growth inhibition, hits mostly inhibitors; DT40 Tdp1-/- hTDP1 cells, no CPT, ATP luminescence, 48 h; 15% of 420,000 active; also: potency is read from the fitted curve at half-maximal effect; % is scaled to controls: 0 for no effect and ±100 for the full control effect; nearly all actives have a fitted effect of over 55% in size
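Seeded 400 DT40-hTDP1 cells/well (vehicle DMSO, no 20 nM CPT); pinned compounds; ≥48 hr at 37 °C; CellTiter-Glo luminescence as viability measure.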
miR-21 reporter – qHTS Assay for Modulators of miRNAs and/orActivators of miR-21; HeLa miR-21 FLuc reporter, luciferase, 48 h; Potency, µM (titrated, usually from 38.3 µM), for inactives: at the top dose activity change, positive = activation, most hits filed as activators; 340,000 tested, under 10 active;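 also: % of control where 0% means no effect; miR-21 action dims this reporter so a rising signal means less miR-21 action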
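HeLa cells endogenously expressing miR-21, stably carrying CMV-driven firefly luciferase with a downstream miR-21 binding site, 2000 cells/well. Titrations up to approximately 40 uM, 48 hours; luciferase luminescence read.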
* hit, by the source's call; u = inconclusive; x = not tested or not shown; ! = not confirmed by another sample; [ ] = remark or other dose. In the library only some 16% were active in any assay of this set; here they are far more common. Unless noted, calls follow the shape of the dose curve; as a rule, active = well fitted curve in the direction sought with a large enough effect; inconclusive = small, poorly fitted or top-dose-only effect, or another doubt; inactive = no such curve, though single readings can be large; an effect the other way counts as inactive or inconclusive.

SMILES | TDP1 inh | uPA generation | DT40 TDP1 CPT | DT40 TDP1 no CPT | miR-21 reporter
C#CC(C)(CC)NC(=O)c1cc2c(n(-c3ccc(Cl)cc3)c1=O)CC(C)(C)CC2=O (configuration not stated) | 3% | x | x | x | 3%
Cc1cc(C(=O)N2CCc3ccccc3C2)n[nH]1 | 3% | 1% | -3% | 20% | -28%
Cc1cc(CN(C)Cc2cn(C)nc2-c2ccc(Oc3ccccc3)cc2)on1 | 1% | 4% | u | 16µM* | 16%
c1ccc2c(c1)nc(Nc1ccc3c(c1)OCO3)c1nnnn12 | 3% | -5% | u | 16µM* | -48%
O=C(Cn1cnc2c(nnn2Cc2ccc(F)cc2)c1=O)NCC1CCCO1 (configuration not stated) | -3% | 11% | 12% | 8% | -3%
CCN(Cc1ccncc1)C(=O)c1cc(COc2ccc(OC)cc2Cl)on1 | 2% | -23% | 16µM* | u | -42%
CNc1ccc(C=C2C=Cc3ccccc32)cc1 | x | -4% | 2% | -28% | x
O=[N+]([O-])c1ccc(COc2ccc(CN3CCOCC3)cc2)cc1 | x | -12% | u | 23µM* | x
COc1ccc(N2CCN(C(=O)CSc3nnc4c(C)cc5c(C)cc(C)cc5n34)CC2)cc1 | 0% | x | u | 23µM* | 18%
O=C(NN=Cc1ccc2c(c1)OCO2)NN=Cc1ccc2c(c1)OCO2 | x | -1% | 2% | u | x
Cc1nn2c(C)c(C(=O)NCc3ccco3)cnc2c1-c1ccccc1 | 10% | x | u | u | 0%
COc1ccc(CNC(=O)C2(C)Cc3c(-c4cccc(C(N)=O)c4)ccnc3O2)cc1OC (configuration not stated) | x | x | -4% | u | x
Cc1c2cnn(-c3ccccc3)c(=O)c2c(C)n1CC(=O)N1CCN(c2ccc(F)cc2)CC1 | 3% | x | 21µM* | 15µM* | 17%
Cn1c(CSCCOc2ccccc2)n[nH]c1=S | 6% | 2% | -18% | 16µM* | 1%
O=C(CCn1c(=O)[nH]c2ccccc21)NCC1Cc2cc(Cl)cc(-c3ccncc3)c2O1 (configuration not stated) | x | x | 4% | -27% | x
S=C1SCN(CC2CC2)CN1CC1CC1 | -6% | -1% | 0.58µM* | 4.6µM* | 12%
CNc1ncnc2c1ncn2[C@@H]1O[C@H](CO)[C@H](O)[C@H]1O | -6%[56.1 µM] | x | x | x | x
COc1cc(CN2CCCCCC2)cc(OC)c1OC | x | 1% | 12% | 9% | -8%
Cc1ccc(/C=N/NC(=O)c2cccc([N+](=O)[O-])c2)o1 | 3% | 4% | 14% | 7% | -4%
COc1ccc(-c2nc3scc(CCNS(=O)(=O)c4c(C)noc4C)n3n2)cc1 | 3% | x | u | u | 3%
COc1ccc(CCNC(=O)CSCc2ccc([N+](=O)[O-])cc2)cc1 | 2% | -2% | -9% | -23% | -5%
O=C(NCc1nc(-c2ccc(C(F)(F)F)cc2)no1)Nc1cc(Cl)cc(Cl)c1 | 5% | u | 10µM* | 12µM* | u
Cc1cccc(CCn2c(=O)c3ccccc3n(Cc3ccccc3C)c2=O)c1 | -2% | x | 15µM* | 16µM* | -4%
CCc1ccc(C(O)(C(C)C)C(CN2CCOCC2)c2ccccc2)cc1 (configuration not stated) | x | -10% | 16µM* | 16µM* | 21%
O=C(CCCn1c(=O)[nH]c2cc(Cl)ccc2c1=O)NCCCN1CCN(c2ccc(F)cc2)CC1 | 8% | 0% | 16µM* | 21µM* | -1%
SMILES | TDP1 inh | uPA generation | DT40 TDP1 CPT | DT40 TDP1 no CPT | miR-21 reporter
CN(C)C(=S)SCC(=O)NC(=O)NC(C)(C)C | 7% | -8% | -12% | u | -14%
CC1C(=O)N(Cc2cn(CCC3OCCCO3)nn2)CCS(=O)(=O)N1Cc1ccc(-c2ccc(F)cc2)cc1 (configuration not stated) | x | x | 12µM* | 18µM* | x
Cc1ccc(NC2CC(=O)N(c3cccc([N+](=O)[O-])c3)C2=O)cc1 (configuration not stated) | 5% | -1% | 7% | 8% | -3%
COc1ccc(-c2cc(C(=O)OCC(=O)c3ccc(C)cc3)c3cccc(Cl)c3n2)cc1 | x | x | u | u | -1%
CC(=O)OCC1OC(n2ccc3ccccc32)C(OC(C)=O)C(OC(C)=O)C1OC(C)=O (configuration not stated) | 5% | 0% | u | u | 0%
CCOc1ccccc1CNn1cnnc1SCC(=O)NC(C)(C)C | x | x | 3% | -2% | x
O=C(c1ccc(CS(=O)c2ccccc2Cl)o1)N1CCN(c2cccc(C(F)(F)F)c2)CC1 (configuration not stated) | 0% | x | 0.65µM* | 0.52µM* | u
N=C(N)Cc1ccccc1Sc1ccccc1 | -5% | -6% | 9.2µM* | 8.2µM* | 2%
CCCn1cnc2c(c1=O)c1nc3ccccc3nc1n2Cc1ccccc1OC | 2% | x | x | x | -2%
COc1ccc(CNC(=S)Nc2ccc3nc(N4CCN(C)CC4)cc(C)c3c2)cc1 | 9% | 0% | u | u | -12%
CCC1(c2ccc(F)cc2)NC(=O)N(CC(=O)c2cc(C)n(C3CC3)c2C)C1=O (configuration not stated) | 8% | -1% | u | u | x
O=C(CSc1nc2ccccc2c(=O)n1CCC(=O)N1CCCCC1)NCc1ccccc1 | 0% | x | u | -28% | 1%
COc1ccc(-c2c(C(C)=O)c(C)nc3sc4c(=N)n(N)cnc4c23)cc1 | 4% | -6% | 26µM* | u | -21%
COc1ccc(CCC(=O)N2c3ccccc3N=C(c3ccc(C(F)(F)F)cc3)C2C(=O)NC2CCCC2)cc1 (configuration not stated) | x | x | u | 18µM* | x
CC(C)N(C(=O)[C@H]1C[C@H](CC(=O)NCCc2ccccn2)C(=O)N2CCc3c([nH]c4cc(CCC(=O)N(C)C)ccc34)[C@]12C)C(C)C | 1%[56.1 µM] | -5% | -13% | -14% | x
Cc1cc(-c2ccc(S(=O)(=O)N(C)c3ccc(C)c(C)c3)s2)on1 | 1% | u | 3.3µM* | 4.1µM* | 26%
COc1ccc(CC(=O)Nc2cccc(SC)c2)cc1OC | 6% | -1% | 12µM* | 9.2µM* | 18%
